Measured values from PubChem BioAssay (NCATS).
Records with an inconclusive call do not appear. A number with no mark means an inactive call. The call rests on the fitted dose curve; in most records, active means well fitted inhibition curve with a large enough effect; inconclusive means small, poorly fitted or top-dose-only effect; inactive means flat fitted curve, though single readings scatter.

The compounds below were run on CP250 (assay: qHTS profiling for inhibitors of Plasmodium falciparum proliferation (AID 504749;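 further: 0% = DMSO vehicle and full inhibition = artemisinin control; nearly all actives have a fitted effect of over 60% in size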)). Details: P. falciparum in erythrocytes, SYBR Green DNA, 72 h; series mostly up to 28.7 µM; activity, negative = inhibition: at the top concentration.
Summary of the method: (§1)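 SYBR Green fluorescence of parasite DNA, read after lysis and overnight dark incubation, measured growth over 72 h in erythrocyte culture at 0.3% parasitemia and 2.5% hematocrit. Data normalised to DMSO and 0.29 uM artemisinin, with plate-drift correction.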

Compound | activity, negative = inhibition
CC(C)[C@@H](N)C(=O)O | 3.22%
C[C@H]1O[C@@H](O[C@H]2[C@@H](O)C[C@H](O[C@H]3[C@@H](O)C[C@H](O[C@H]4CC[C@@]5(C)[C@H](CC[C@@H]6[C@@H]5C[C@@H](O)[C@]5(C)[C@@H](C7=CC(=O)OC7)CC[C@]65O)C4)O[C@@H]3C)O[C@@H]2C)C[C@H](O)[C@@H]1O | -5.98%
CC(=O)NCCCS(=O)(=O)O | 6.11%
C=Cc1ccc(S(=O)(=O)O)cc1 | -1.4%
CO | 6.66%
O=C1[O][Bi][O]c2ccccc21 | 4.73%
O=P(O)(O)CP(=O)(O)O | 10.6%
O=C1c2ccccc2C(=O)C1c1ccc(F)cc1 | -5.74%
CCOc1ccc(NC(=S)Nc2ccc(OCC)cc2)cc1 | 15%
O=C(O)c1ccc(NC(=O)[C@H](Cc2ccc(O)cc2)NC(=O)c2ccccc2)cc1 | -0.568%
COc1cc2c(cc1OC)[C@@H](Cc1cc(OC)c(OC)c(OC)c1)[N+](C)(CCCOC(=O)CC/C=C/CCC(=O)OCCC[N+]1(C)CCc3cc(OC)c(OC)cc3[C@H]1Cc1cc(OC)c(OC)c(OC)c1)CC2 (stereo partly drawn) | 8.14%
F[Si-2](F)(F)(F)(F)F | 3.88%
CC(C)CCC[C@@H](C)[C@H]1CC[C@H]2[C@@H]3CC=C4C[C@@H](O)CC[C@]4(C)[C@H]3CC[C@]12C | -8.61%
N[C@H](CC(=O)O)C(=O)O | 5.37%
Cc1c(Cl)cccc1Nc1ncccc1C(=O)O | 4.87%
O=C(O)CCC/C=C\C[C@@H]1[C@@H](/C=C/[C@@H](O)COc2cccc(C(F)(F)F)c2)[C@H](O)C[C@@H]1O | -4.13%
CN1C(=O)OC(C)(C)C1=O | 10.6% [at 12.8 µM]
CCCCCCCCCCCC(=O)OCC(O)CO (stereo not drawn) | 0.0961%
O=C(O)[C@H]1C(=CCO)O[C@H]2CC(=O)N12 | 2.9%
O=P(O)(O)O | -26.9%

Compound | activity, negative = inhibition
CC(=O)Nc1ccc(OC(=O)c2ccccc2O)cc1 | 2.59%
CC1=CC(=O)NS(=O)(=O)O1 | 7.5%
COC(=O)C(CN)c1c[nH]c2ccc(OC)cc12 (stereo not drawn) | 1.07%
CCOC(=O)[C@@H](N)CS | -1.79%
CCCCCCOC(=O)c1cccnc1 | 1.98%
CCN(CC)CCOc1ccccc1OC | 3.29%
CO/N=C(/C(=O)N[C@@H]1C(=O)N2C(C(=O)O)=C(COC(N)=O)CS[C@H]12)c1ccco1 | 0.677%
ClC(Cl)Cl | -1.07%
Nc1ncnc2c1ncn2[C@H]1CC[C@@H](CO)O1 | -1.96%
CC1CCCCN1CCCOC(=O)c1ccccc1 (stereo not drawn) | -0.734%
CC(=O)[C@H]1CC[C@H]2[C@@H]3C=CC4=CC(=O)CC[C@@]4(C)[C@H]3CC[C@]12C | 0.254% [at 12.8 µM]
CC/C=C\C/C=C\C/C=C\CCCCCCCC(=O)O | -2.81%
CCCCCCCCCCCCCCCCCCCCCC(=O)Nc1ccn([C@@H]2O[C@H](CO)[C@@H](O)[C@@H]2O)c(=O)n1 | -11.6%
CN(Cc1ccccc1)Cc1ccccc1 | 6.4%
CCCc1ccc(C(=O)O)cc1 | 3.83%
C=CC(=O)O | 7.54%
O=C(NNCNNC(=O)c1ccncc1)c1ccncc1 | -2.91%
CN(C)c1ccc(C(=C2C=CC(=[N+](C)C)C=C2)c2c(O)c(S(=O)(=O)[O-])cc3cc(S(=O)(=O)O)ccc23)cc1 | -17.6%
CC(C)(CO)[C@@H](O)C(=O)NCCC(=O)NCCSSCCNC(=O)CCNC(=O)[C@H](O)C(C)(C)CO | 2.15%

These compounds were tested on CP252 in the same assay as above. Details: P. falciparum in erythrocytes, SYBR Green DNA, 72 h; series mostly up to 28.7 µM; activity, negative = inhibition: at the top concentration.
Summary of the method: as §1

Compound | activity, negative = inhibition
CC(C)[C@@H](N)C(=O)O | 4.72%
C[C@H]1O[C@@H](O[C@H]2[C@@H](O)C[C@H](O[C@H]3[C@@H](O)C[C@H](O[C@H]4CC[C@@]5(C)[C@H](CC[C@@H]6[C@@H]5C[C@@H](O)[C@]5(C)[C@@H](C7=CC(=O)OC7)CC[C@]65O)C4)O[C@@H]3C)O[C@@H]2C)C[C@H](O)[C@@H]1O | -0.232%
CC(=O)NCCCS(=O)(=O)O | 3.28%
C=Cc1ccc(S(=O)(=O)O)cc1 | 12.4%
CO | 4.38%
O=C1[O][Bi][O]c2ccccc21 | -0.791%
O=P(O)(O)CP(=O)(O)O | 5.08%
O=C1c2ccccc2C(=O)C1c1ccc(F)cc1 | 1.86%
CCOc1ccc(NC(=S)Nc2ccc(OCC)cc2)cc1 | 3%
O=C(O)c1ccc(NC(=O)[C@H](Cc2ccc(O)cc2)NC(=O)c2ccccc2)cc1 | -2.45%
COc1cc2c(cc1OC)[C@@H](Cc1cc(OC)c(OC)c(OC)c1)[N+](C)(CCCOC(=O)CC/C=C/CCC(=O)OCCC[N+]1(C)CCc3cc(OC)c(OC)cc3[C@H]1Cc1cc(OC)c(OC)c(OC)c1)CC2 (stereo partly drawn) | 5.28%
F[Si-2](F)(F)(F)(F)F | -0.717%
CC(C)CCC[C@@H](C)[C@H]1CC[C@H]2[C@@H]3CC=C4C[C@@H](O)CC[C@]4(C)[C@H]3CC[C@]12C | -2.47%
N[C@H](CC(=O)O)C(=O)O | 2.84%
Cc1c(Cl)cccc1Nc1ncccc1C(=O)O | 3.66%
O=C(O)CCC/C=C\C[C@@H]1[C@@H](/C=C/[C@@H](O)COc2cccc(C(F)(F)F)c2)[C@H](O)C[C@@H]1O | -3.06%
CN1C(=O)OC(C)(C)C1=O | 2.23% [at 12.8 µM]
CCCCCCCCCCCC(=O)OCC(O)CO (stereo not drawn) | 3.59%
O=C(O)[C@H]1C(=CCO)O[C@H]2CC(=O)N12 | 4.99%
O=P(O)(O)O | -1.16%

Compound | activity, negative = inhibition
CC(=O)Nc1ccc(OC(=O)c2ccccc2O)cc1 | 0.255%
CC1=CC(=O)NS(=O)(=O)O1 | 5.72%
COC(=O)C(CN)c1c[nH]c2ccc(OC)cc12 (stereo not drawn) | 0.801%
CCOC(=O)[C@@H](N)CS | -7.39%
CCCCCCOC(=O)c1cccnc1 | 3.13%
CCN(CC)CCOc1ccccc1OC | -1.87%
CO/N=C(/C(=O)N[C@@H]1C(=O)N2C(C(=O)O)=C(COC(N)=O)CS[C@H]12)c1ccco1 | 0.862%
ClC(Cl)Cl | -3.74%
Nc1ncnc2c1ncn2[C@H]1CC[C@@H](CO)O1 | 1.92%
CC1CCCCN1CCCOC(=O)c1ccccc1 (stereo not drawn) | -15.6%
CC(=O)[C@H]1CC[C@H]2[C@@H]3C=CC4=CC(=O)CC[C@@]4(C)[C@H]3CC[C@]12C | -0.802% [at 12.8 µM]
CC/C=C\C/C=C\C/C=C\CCCCCCCC(=O)O | -11.6%
CCCCCCCCCCCCCCCCCCCCCC(=O)Nc1ccn([C@@H]2O[C@H](CO)[C@@H](O)[C@@H]2O)c(=O)n1 | -2.54%
CN(Cc1ccccc1)Cc1ccccc1 | 1.25%
CCCc1ccc(C(=O)O)cc1 | 2.45%
C=CC(=O)O | -2.25%
O=C(NNCNNC(=O)c1ccncc1)c1ccncc1 | 7.96%
CN(C)c1ccc(C(=C2C=CC(=[N+](C)C)C=C2)c2c(O)c(S(=O)(=O)[O-])cc3cc(S(=O)(=O)O)ccc23)cc1 | -7.07%
CC(C)(CO)[C@@H](O)C(=O)NCCC(=O)NCCSSCCNC(=O)CCNC(=O)[C@H](O)C(C)(C)CO | 14.7%
